A selection: hits, their analogues and other compounds. The true share with any hit is near 2.2%.
HTR5A ag: activates human HTR5A in OPRM1-OPRD1 agonist counter-screen | P47898 | HTR5A agonist assay, luminescence, cell-based | activation, % at 9.3 µM | actives 0.61% (n = 340,000); in the data active = activation mostly above about 9.5%, no sharp cut-off; inactive = mostly below about 7.6%;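 note: 0% = cells with vehicle only and 100% = reference agonist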
MOR-DOR ag: OPRM1-OPRD1 heterodimerization agonism; P35372+P41143; cells, luminescence; activation, % at 9.3 µM; actives 0.3% (n = 340,000); AID 504326;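 note: 0% = vehicle-treated cells and 100% = reference agonist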
HTR2A ag: mouse HTR2A agonism via beta-arrestin recruitment. P35363. activation, % at 7.6 µM. actives 0.66% (n = 360,000). CHO-K1 mHTR2A beta-arrestin complementation, luminescence; percent of 30 µM serotonin response. AID 624169;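 active = activation above a run cutoff, the mean activation of all tested compounds plus 3 SD, cut at about 14% in these data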;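 note: 0% = plate median of compound wells and 100% = 30 µM serotonin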
HTR5A inv ag: HTR5A inverse agonism, opioid heterodimer counter-screen | P47898 | HTR5A cell line, luminescence | inhibition, % at 9.3 µM | actives 0.083% (n = 340,000) | AID 504634; in the data active = inhibition mostly above about 23%, no sharp cut-off; inactive = mostly below about 18%;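 note: 0% = cells with DMSO and 100% = no-cell wells with DMSO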
sPLA2-III inh: Inhibits HGIII-sPLA2 liposome hydrolysis, primary screen | inhibition, % at 12.2 µM | actives 0.56% (n = 370,000) | AID 743126 | QFRET BODIPY PC-A2 liposome hydrolysis, fluorescence;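 active = inhibition above mean plus 3 SD of compounds lying within the high and low control bounds, cut at about 19% in these data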;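 note: 0% = median of test compound wells and 100% = no enzyme DMSO wells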
Target sequence (Q9NZ20 whole entry, looked up): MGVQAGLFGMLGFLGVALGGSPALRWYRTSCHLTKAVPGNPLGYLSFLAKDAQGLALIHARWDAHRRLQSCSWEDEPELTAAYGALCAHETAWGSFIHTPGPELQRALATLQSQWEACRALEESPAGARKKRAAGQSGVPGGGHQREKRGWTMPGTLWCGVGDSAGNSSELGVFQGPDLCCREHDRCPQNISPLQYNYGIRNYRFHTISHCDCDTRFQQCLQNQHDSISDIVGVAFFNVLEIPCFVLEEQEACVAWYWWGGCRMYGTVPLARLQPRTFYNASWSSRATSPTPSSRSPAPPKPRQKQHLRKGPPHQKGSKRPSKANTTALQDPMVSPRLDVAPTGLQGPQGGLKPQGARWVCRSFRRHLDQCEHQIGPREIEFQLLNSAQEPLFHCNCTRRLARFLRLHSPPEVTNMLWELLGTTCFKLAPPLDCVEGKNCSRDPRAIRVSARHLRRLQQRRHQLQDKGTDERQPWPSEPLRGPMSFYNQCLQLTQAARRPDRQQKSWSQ
OPRM1-OPRD1 inv: mu-delta opioid heterodimer inverse agonism | P35372+P41143 | actives 0.21% (n = 340,000) | inhibition, % at 9.3 µM | cell-based MOR-DOR heterodimer luminescence; in the data active = inhibition above about 22%, passing the limit was not always enough;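 note: 0% = cells with DMSO and 100% = wells without cells with DMSO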
OPRM1-D1 ag cf: confirmation of human OPRM1-OPRD1 heterodimerization agonists | shares compounds with MOR-DOR ag | cells, MOR-DOR heterodimerization, luminescence complementation | activation, % at 9.3 µM | actives 45% (n = 830);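 note: 0% = vehicle-treated cells and 100% = reference agonist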
HTR5A ag counter: counter-screen for OPRM1-OPRD1 agonists: human HTR5A agonism | actives 8% (n = 830) | HTR5A agonist counterscreen, cell luminescence | activation, % at 9.3 µM | shares compounds with MOR-DOR ag | AID 504905; in the data active = activation above about 17%;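 note: 0% = vehicle-treated cells and 100% = reference agonist response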
Starred values were filed as active, the others as inactive. Cut-off read from the data, not from the text of the source, unless noted: active = activation above about 18%; inactive = the rest.

`CCO[C@@H]1OC(C(=O)NCc2ccccc2)=C[C@H](c2ccc3c(c2)OCO3)[C@H]1CCCO` gave HTR5A ag -1, MOR-DOR ag -2, HTR2A ag 0, HTR5A inv ag -26, sPLA2-III inh -4 and OPRM1-OPRD1 inv 8.
Screening N#Cc1nc(NCC(F)F)nc(Nc2cc(F)cc(F)c2)n1 returned HTR5A ag 12, MOR-DOR ag 21*, HTR2A ag 2, HTR5A inv ag -37, sPLA2-III inh 12, OPRM1-OPRD1 inv -119, OPRM1-D1 ag cf 7 and HTR5A ag counter 0.
O=C(Nc1ccccn1)c1cc(-c2cccnc2)nc2ccc(Br)cc12 was read as HTR5A ag 3, MOR-DOR ag 33*, HTR2A ag 2, HTR5A inv ag -8, sPLA2-III inh 5, OPRM1-OPRD1 inv -158, OPRM1-D1 ag cf 20* and HTR5A ag counter 10.
Cn1c(SCC(=O)Nc2cccc(F)c2)nc2c([nH]c3ccccc32)c1=O was read as HTR5A ag -1, MOR-DOR ag 0, HTR2A ag -2, HTR5A inv ag 3, sPLA2-III inh 6 and OPRM1-OPRD1 inv -2.
For CN(C)C(CNC(=O)C1CCN(C(=O)/C=C/c2ccccc2)CC1)c1ccccc1 (stereo unspecified) the results were HTR5A ag 0, MOR-DOR ag 20*, HTR2A ag -6, HTR5A inv ag 15, sPLA2-III inh 1, OPRM1-OPRD1 inv -165, OPRM1-D1 ag cf 18 and HTR5A ag counter 2.
`O=C(Nc1cccc(NC(=O)c2cccc([N+](=O)[O-])c2)n1)c1cccc([N+](=O)[O-])c1` gave HTR5A ag -3, MOR-DOR ag 24*, HTR2A ag 12, HTR5A inv ag 11, sPLA2-III inh 5, OPRM1-OPRD1 inv -116, OPRM1-D1 ag cf 18* and HTR5A ag counter 3.
Screening COc1cc(C2C(C#N)=C(N)N(c3sc4c(c3C#N)CCCC4)C3=C2C(=O)CC(C)(C)C3)cc(OC)c1OC (stereo unspecified) returned HTR5A ag 0, MOR-DOR ag 58*, HTR2A ag 7, HTR5A inv ag -2, OPRM1-OPRD1 inv -360, OPRM1-D1 ag cf 45* and HTR5A ag counter 4.
Screening CCCN1C(=O)c2ccccc2NC1c1ccc(OC)c(CSc2ccccn2)c1 (stereo unspecified) returned HTR5A ag 5, MOR-DOR ag 22*, HTR2A ag 3, HTR5A inv ag 15, sPLA2-III inh 9, OPRM1-OPRD1 inv -118, OPRM1-D1 ag cf 16 and HTR5A ag counter 1.
Cc1nc2c(O)c3c(c(O)c2nc1C)C1C=CC3CC1 was read as HTR5A ag -1, MOR-DOR ag 22*, HTR2A ag -5, HTR5A inv ag 5, sPLA2-III inh -8, OPRM1-OPRD1 inv -107, OPRM1-D1 ag cf -4 and HTR5A ag counter 0.
`CC(C)C[C@H]1COc2cccc(N3CCSCC3)c2S(=O)(=O)N1C` gave sPLA2-III inh 8.
`COc1cc(C(=O)N(CCc2ccccc2)C2=CC3CCC(C2)N3C)cc(OC)c1OC` (stereo unspecified) gave HTR5A ag -5, MOR-DOR ag 18*, HTR2A ag -4, HTR5A inv ag 11, sPLA2-III inh 3, OPRM1-OPRD1 inv -75, OPRM1-D1 ag cf 0 and HTR5A ag counter 0.
`COc1ccc(NC(=O)CCc2nnc3ccc(N4CCC(C)CC4)nn23)cc1` gave HTR5A ag 8, MOR-DOR ag 0, HTR2A ag -5, HTR5A inv ag 31, sPLA2-III inh 2 and OPRM1-OPRD1 inv -2.
`O=C(c1ccc2c(=O)n(CCc3ccccc3)c(=O)[nH]c2c1)N1CCN(c2ccccc2)CC1` gave HTR5A ag 4, MOR-DOR ag 5, HTR2A ag 4, HTR5A inv ag 13 and OPRM1-OPRD1 inv -34.
For COc1ccc(NC(=O)c2sc(NC(=O)COc3ccccc3)nc2C)cc1 the results were HTR5A ag 0, MOR-DOR ag -1, HTR2A ag -5, HTR5A inv ag -37, sPLA2-III inh -2 and OPRM1-OPRD1 inv 8.

Source: PubChem BioAssay (The Scripps Research Institute Molecular Screening Center)
